What follows are compounds tested on Mel-DCC-11-R (assay: cell viability relative to DMSO control (fraction of DMSO control); higher = less cytotoxic, active = 0.8 or less). Conditions: 1 µM; 120 h; vemurafenib co-treatment 0 µM.
Summary of the method: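 For 120 h, duplicate wells of 384-well plates held 1 µM of each of 315 approved anti-cancer drugs (TargetMol), spotted acoustically before cells were added in 40 µl per well. Immortalized NHEM-hTERT melanocytes were seeded at 2500/well, and patient-derived Mel-DCC-11 plus its resistant subline Mel-DCC-11-R at 1500/well. The subline was run both without and with 8 µM of its selecting drug, and ATPlite 1step luminescence was read. Viability was normalised to vehicle-treated wells and averaged over the two replicates.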
In the case of `COc1cccc2c1C(=O)c1c(O)c3c(c(O)c1C2=O)C[C@@](O)(C(=O)CO)C[C@@H]3O[C@H]1C[C@H](N)[C@H](O[C@H]2CCCCO2)[C@H](C)O1` [Pirarubicin], the cell viability is reported as 0.233 (active). `CC(=O)c1c(C)c2cnc(Nc3ccc(N4CCNCC4)cn3)nc2n(C2CCCC2)c1=O.Cl` [Palbociclib hydrochloride] was tested, and the cell viability was 1.46 (inactive). In the case of `CCC1(O)C(=O)OCc2c1cc1n(c2=O)Cc2cc3cc(O)ccc3nc2-1` (configuration not stated) [Hydroxy Camptothecine], the cell viability is reported as 0.422 (active). In the case of `CN(C)N=Nc1[nH]cnc1C(N)=O` [Dacarbazine], the cell viability is reported as 1.04 (inactive). In the case of `O=C(CCCCCCNC(=O)c1cnc(N(c2ccccc2)c2ccccc2)nc1)NO` [Rocilinostat], the cell viability is reported as 0.681 (active). In the case of `CNC(=O)c1c(C)oc2cc(Oc3ncnc4cc(OC)c(OC)cc34)ccc12` [Fruquintinib], the cell viability is reported as 1.09 (inactive). For `NC(=O)N1CCC(CC(=O)N2CCC([C@H]3c4ncc(Br)cc4CCc4cc(Cl)cc(Br)c43)CC2)CC1` [Lonafarnib], the cell viability was 0.926 (inactive). For `CCOc1cc2ncc(C#N)c(Nc3ccc(OCc4ccccn4)c(Cl)c3)c2cc1NC(=O)/C=C/CN(C)C` [Neratinib], the cell viability was 1.31 (inactive). `Cc1cc(Nc2cc(N3CCN(C)CC3)nc(Sc3ccc(NC(=O)C4CC4)cc3)n2)n[nH]1` [Tozasertib] was tested, and the cell viability was 1.14 (inactive). In the case of `COc1cc(N2CCC(N3CCN(C)CC3)CC2)ccc1Nc1ncc(Cl)c(Nc2ccccc2P(C)(C)=O)n1` [Brigatinib], the cell viability is reported as 1.08 (inactive). In the case of `Nc1ncn([C@@H]2O[C@H](CO)[C@@H](O)[C@H]2O)c(=O)n1` [Mylosar], the cell viability is reported as 0.927 (inactive). `Nc1nc2[nH]nnc2c(=O)[nH]1` [8-Azaguanine] was tested, and the cell viability was 1.42 (inactive). In the case of `C=CC(=O)Nc1cccc(Nc2nc(Nc3ccc(N4CCN(C(C)=O)CC4)cc3OC)ncc2C(F)(F)F)c1` [Rociletinib], the cell viability is reported as 0.855 (inactive). `Oc1c(I)cc(Cl)c2cccnc12` [Clioquinol] was tested, and the cell viability was 0.866 (inactive). In the case of `COc1cc2nccc(Oc3ccc(NC(=O)C4(C(=O)Nc5ccc(F)cc5)CC4)cc3)c2cc1OC.O=C(O)C[C@H](O)C(=O)O`, the cell viability is reported as 1.05 (inactive). In the case of `O=c1c(-c2ccc(O)cc2)coc2cc(O)cc(O)c12` [Genistein], the cell viability is reported as 0.984 (inactive). In the case of `CCc1c2c(nc3ccc(OC(=O)N4CCC(N5CCCCC5)CC4)cc13)-c1cc3c(c(=O)n1C2)COC(=O)[C@]3(O)CC.Cl.O.O.O` [Irinotecan hydrochloride trihydrate], the cell viability is reported as 1.32 (inactive). For `COC(=O)c1ccc2c(c1)NC(=O)/C2=C(\Nc1ccc(N(C)C(=O)CN2CCN(C)CC2)cc1)c1ccccc1` [Nintedanib], the cell viability was 1.01 (inactive). In the case of `C[C@@H](CN1CC(=O)NC(=O)C1)N1CC(=O)NC(=O)C1.Cl` [Dexrazoxane HCl], the cell viability is reported as 1.09 (inactive). With `CC(=O)c1c(C)c2cnc(Nc3ccc(N4CCNCC4)cn3)nc2n(C2CCCC2)c1=O` [Palbociclib] the cell viability was 1.76 (inactive). In the case of `Cc1ccc(-c2ncc(Cl)cc2-c2ccc(S(C)(=O)=O)cc2)cn1` [Etoricoxib], the cell viability is reported as 1.11 (inactive). In the case of `C1=C/COCc2cc(ccc2OCCN2CCCC2)Nc2nccc(n2)-c2cccc(c2)COC/1` [Pacritinib], the cell viability is reported as 1.46 (inactive). With `Nc1[nH]c(=O)ncc1F` [Fluorocytosine] the cell viability was 0.936 (inactive). For `CC(C)=CCC/C(C)=C/CC/C(C)=C/CC/C(C)=C/CC1=C(C)C(=O)c2ccccc2C1=O` [Menatetrenone], the cell viability was 1.11 (inactive). In the case of `C#C[C@]1(O)CC[C@H]2[C@@H]3CCc4cc(OC5CCCC5)ccc4[C@H]3CC[C@@]21C` [Quinestrol], the cell viability is reported as 0.953 (inactive). In the case of `O=c1cc[nH]c(=O)[nH]1` [Uracil], the cell viability is reported as 0.875 (inactive). For `N#CC1(c2ccc(NC(=O)c3cccnc3NCc3ccncc3)cc2)CCCC1` [Apatinib], the cell viability was 1.14 (inactive). `CO[C@H]1C[C@@H]2CC[C@@H](C)[C@@](O)(O2)C(=O)C(=O)N2CCCC[C@H]2C(=O)O[C@H]([C@H](C)C[C@@H]2CC[C@@H](OCCO)[C@H](OC)C2)CC(=O)[C@H](C)/C=C(\C)[C@@H](O)[C@@H](OC)C(=O)[C@H](C)C[C@H](C)/C=C/C=C/C=C/1C` [Everolimus] was tested, and the cell viability was 1.57 (inactive). In the case of `CS(=O)(=O)OCCCCOS(C)(=O)=O` [Busulfan], the cell viability is reported as 0.994 (inactive). `COc1ccc([C@@H]2CC(=O)c3c(O)cc(O)cc3O2)cc1O` [Hesperetin] was tested, and the cell viability was 0.891 (inactive). For `Cc1c(C)c2c(c(C)c1O)CCC(C)(COc1ccc(CC3SC(=O)NC3=O)cc1)O2` (configuration not stated) [Troglitazone], the cell viability was 1.01 (inactive). With `CC(C)C[C@H](NC(=O)[C@H](CCc1ccccc1)NC(=O)CN1CCOCC1)C(=O)N[C@@H](Cc1ccccc1)C(=O)N[C@@H](CC(C)C)C(=O)[C@@]1(C)CO1` [Carfilzomib] the cell viability was 0.0186 (active). For `CCN(c1cc(-c2ccc(CN3CCOCC3)cc2)cc(C(=O)NCc2c(C)cc(C)[nH]c2=O)c1C)C1CCOCC1`, the cell viability was 0.831 (inactive). For `Oc1ccc(/C=C/c2cc(O)cc(O)c2)cc1` [Resveratrol], the cell viability was 0.914 (inactive). `COc1cc2nccc(Oc3ccc(NC(=O)C4(C(=O)Nc5ccc(F)cc5)CC4)cc3)c2cc1OC` [Cabozantinib] was tested, and the cell viability was 1.1 (inactive). For `Nc1nc(=O)c2c([nH]1)NCC(CNc1ccc(C(=O)N[C@@H](CCC(=O)[O-])C(=O)[O-])cc1)N2C=O.[Ca+2]` (some centres not stated) [Calcium folinate], the cell viability was 1.68 (inactive). For `CC1(COc2ccc3c(c2)ncn3-c2ccc3cccc(N4CCC(N)CC4)c3n2)COC1` [Crenolanib], the cell viability was 1.26 (inactive).

Source: the supplement of paper PMC12808144
